Assay results published in PubChem BioAssay (NCI).
This is part of a sample that, as a whole, favours compounds with a hit. Of some 83,000 tested, about 20% had one in any assay.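 Treatment: one concentration, 48 hours, 96-well format. Scoring: percent growth, with anything below 10 considered active.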 Activity calls are given as the source filed them.

Each compound was assayed on OVCAR-8 ovarian (assay: NCI-60 one-dose screen, 48 h (100 = growth as untreated, 0 = no growth, -100 = all killed)). Settings: 10 µM unless noted.

| SMILES | growth |
| --- | --- |
| CC(C)c1[nH]ncc1-c1nc2ccc3[nH]ncc3c2c2c1CCCC2 | 37.2% (inactive) |
| Cc1cc(-c2nnc(/C=C/c3ccc4c(c3)OCO4)o2)n[nH]1 | 91.5% (inactive) |
| CCN(CC)CCCCCCCNc1cc(OC)cc2c(C)ccnc12 | 67.2% (inactive) |
| CCCc1n(Cc2ccc3ccccc3n2)cc[n+]1Cc1ccc2ccccc2n1 | 35.6% (inactive) |
| COc1ccc(/C=C2\N=C(c3cccnc3)N(c3ccccc3)NC2=O)cc1 | 95.9% (inactive) |
| COc1ccc(Sc2[nH]c(C=O)c3ccccc23)cc1 | 69.3% (inactive) |
| COc1ccc(-n2nc(C(=O)NCC(=O)Nc3nc4cc(OC)ccc4s3)c3ccccc3c2=O)cc1 | -12.4% (active) |
| CCCCN(CCCC)CCCN=c1nc2c(c(N)n1-c1ccccc1)c(=S)n(-c1ccccc1)c(=S)n2-c1ccccc1 | -36.1% (active) |
| O=C(/C=C/c1ccccc1)C(Br)C(Br)c1ccccc1 (stereo not drawn) | -20.7% (active) |
| COc1ccc(Nc2ncccc2C(=O)NCc2cn(Cc3cc(OC)cc(OC)c3)nn2)cc1 | 97.6% (inactive) |
| CN(C)c1ccc(C(c2ccccc2)c2ccc(N(C)C)cc2)cc1 | 90.9% (inactive) |
| COc1ccc(/C(=C\c2cc(OC)c(OC)c(OC)c2)C(=O)N2CCNCC2)cc1 | 105% (inactive) |
| CC(=O)c1ccc(Nc2nc(Cl)nc(Oc3c(Cl)cccc3Cl)n2)cc1 | 92.5% (inactive) |
| COc1cc2nccc(Oc3ccc(NC(=O)C4(C(=O)Nc5ccc(F)cc5)CC4)cc3)c2cc1Oc1ccc(N)cn1 | 47.1% (inactive) |
| N#Cc1nc(-c2ccc(Cl)cc2)cc(-c2ccc(Nc3nc(N4CCCCC4)nc(N4CCCCC4)n3)cc2)c1N | 96.5% (inactive) |
| Cc1ccccc1CNc1ncnc2[nH]ncc12 | 59.7% (inactive) |
| CN(C)CCOc1nc2c3ccncc3cc(-c3cccc(Cl)c3)c2c2cnccc12 | 18.2% (inactive) |
| Cc1ccc(C2CC(c3cccs3)=NN2c2ccc(S(N)(=O)=O)cc2)s1 (stereo not drawn) | 83.2% (inactive) |
| CN=C1C=C/C(=N/N=c2/ccn(O)cc2C)C=C1C | 94.2% (inactive) |
| Oc1[nH]c2ccccc2c1/C=c1/ccc2c(c1)N=C(c1ccc(C(F)(F)F)cc1)N=2 | 70.5% (inactive) |

| SMILES | growth |
| --- | --- |
| Clc1ccc(Nc2ncnc3c2sc2ncccc23)cc1 | 12.2% (inactive) |
| Nc1nc(N)c2cc(Sc3ccc(Cl)cc3)ccc2n1 | 34.8% (inactive) |
| CCN(C(=O)Nc1cccc2ccccc12)c1ccccc1 | 74.3% (inactive) |
| CCN(CC)CCCC(C)Nc1cnc(C(=O)Nc2ccc(Cl)c3cccnc23)cn1 (stereo not drawn) | 27.3% (inactive) |
| C/C(=N\NC(=S)Nc1ccccc1)c1ccccn1 | 11.8% (inactive) |
| C[C@]12CCc3nc(Nc4ccc(O)cc4)sc3C1=CC[C@@H]1[C@@H]2CC[C@]2(C)/C(=N/NC(N)=S)CC[C@@H]12 | 4.45% (active) |
| CC1(C)C(N(O)C(=O)Nc2ccc(Cl)cc2)N(c2ccc(Cl)cc2)C(=O)N1CC(=O)N/N=C/C=C/c1ccc([N+](=O)[O-])o1 (stereo not drawn) | 3.32% (active) |
| COc1ccc(C(=O)c2c(N)nc3n2CCCC3)cc1OC | 95.4% (inactive) |
| Fc1ccc2c(CN3CCO[C@H](COc4cccc(Cl)c4)C3)c[nH]c2c1 | 33.3% (inactive) |
| CC(=O)c1c(C)nc(-c2cc(C)cc(Cl)c2)nc1-c1cccc(Oc2ccccc2)c1 | 91.8% (inactive) |
| FC(F)(F)c1ccc(/C=N/Nc2nnc3n2N=C(c2ccc(Cl)cc2)CS3)cc1 | 19.9% (inactive) |
| O=C1/C(=C\c2cccn2C(=O)c2ccccc2)c2ccccc2N1c1c(Cl)cccc1Cl | 87% (inactive) |
| Cc1ccc(S(=O)(=O)NC(CCC(=O)Nc2ccc(Cl)cc2)C(=O)Nc2ccc(Cl)cc2)cc1 (stereo not drawn) | 39.2% (inactive) |
| CNC(=O)c1cc(Oc2ccc(NC(=O)c3nc(S(C)(=O)=O)n(C)c3-c3ccc(F)cc3)cc2)ccn1 | 75.8% (inactive) |
| Nc1c(C(=O)c2ccc(Br)cc2)sc2nc3c(cc12)CCCC3 | 98.7% (inactive) |
| CCCCn1cnc(-c2cc(-c3ccccc3)cc(C(F)(F)F)c2)n1 | 97.5% (inactive) |
| COCCCNCC(=O)Nc1c(C)cccc1C | 107% (inactive) |
| COc1ccc(/C(=C\c2ccc3c(c2)OCO3)C(=O)Nc2nc3ccccc3s2)cc1 | 102% (inactive) |
| COc1ccc2[nH]c(O)c(/C=c3/ccc4c(c3)N=C(c3ccc(C(F)(F)F)cc3)N=4)c2c1 | 87.1% (inactive) |

What follows are compounds tested on OVCAR-5 ovarian in the same assay as above. Settings: 10 µM unless noted.

| SMILES | growth |
| --- | --- |
| CC(C)c1[nH]ncc1-c1nc2ccc3[nH]ncc3c2c2c1CCCC2 | 48.7% (inactive) |
| Cc1cc(-c2nnc(/C=C/c3ccc4c(c3)OCO4)o2)n[nH]1 | 92.2% (inactive) |
| CCN(CC)CCCCCCCNc1cc(OC)cc2c(C)ccnc12 | 97.5% (inactive) |
| CCCc1n(Cc2ccc3ccccc3n2)cc[n+]1Cc1ccc2ccccc2n1 | 47.7% (inactive) |
| COc1ccc(/C=C2\N=C(c3cccnc3)N(c3ccccc3)NC2=O)cc1 | 103% (inactive) |
| COc1ccc(Sc2[nH]c(C=O)c3ccccc23)cc1 | 28.5% (inactive) |
| COc1ccc(-n2nc(C(=O)NCC(=O)Nc3nc4cc(OC)ccc4s3)c3ccccc3c2=O)cc1 | 44.6% (inactive) |
| CCCCN(CCCC)CCCN=c1nc2c(c(N)n1-c1ccccc1)c(=S)n(-c1ccccc1)c(=S)n2-c1ccccc1 | -60.2% (active) |
| O=C(/C=C/c1ccccc1)C(Br)C(Br)c1ccccc1 (stereo not drawn) | 38.3% (inactive) |
| COc1ccc(Nc2ncccc2C(=O)NCc2cn(Cc3cc(OC)cc(OC)c3)nn2)cc1 | 106% (inactive) |
| CN(C)c1ccc(C(c2ccccc2)c2ccc(N(C)C)cc2)cc1 | 94% (inactive) |
| COc1ccc(/C(=C\c2cc(OC)c(OC)c(OC)c2)C(=O)N2CCNCC2)cc1 | 102% (inactive) |
| CC(=O)c1ccc(Nc2nc(Cl)nc(Oc3c(Cl)cccc3Cl)n2)cc1 | 105% (inactive) |
| COc1cc2nccc(Oc3ccc(NC(=O)C4(C(=O)Nc5ccc(F)cc5)CC4)cc3)c2cc1Oc1ccc(N)cn1 | 40% (inactive) |
| N#Cc1nc(-c2ccc(Cl)cc2)cc(-c2ccc(Nc3nc(N4CCCCC4)nc(N4CCCCC4)n3)cc2)c1N | 113% (inactive) |
| Cc1ccccc1CNc1ncnc2[nH]ncc12 | 89.6% (inactive) |
| CN(C)CCOc1nc2c3ccncc3cc(-c3cccc(Cl)c3)c2c2cnccc12 | 58.8% (inactive) |
| Cc1ccc(C2CC(c3cccs3)=NN2c2ccc(S(N)(=O)=O)cc2)s1 (stereo not drawn) | 101% (inactive) |
| CN=C1C=C/C(=N/N=c2/ccn(O)cc2C)C=C1C | 83.2% (inactive) |
| Oc1[nH]c2ccccc2c1/C=c1/ccc2c(c1)N=C(c1ccc(C(F)(F)F)cc1)N=2 | 72.3% (inactive) |

| SMILES | growth |
| --- | --- |
| Clc1ccc(Nc2ncnc3c2sc2ncccc23)cc1 | 58.2% (inactive) |
| Nc1nc(N)c2cc(Sc3ccc(Cl)cc3)ccc2n1 | 39.4% (inactive) |
| CCN(C(=O)Nc1cccc2ccccc12)c1ccccc1 | 91.6% (inactive) |
| CCN(CC)CCCC(C)Nc1cnc(C(=O)Nc2ccc(Cl)c3cccnc23)cn1 (stereo not drawn) | 53.3% (inactive) |
| C/C(=N\NC(=S)Nc1ccccc1)c1ccccn1 | 35.6% (inactive) |
| C[C@]12CCc3nc(Nc4ccc(O)cc4)sc3C1=CC[C@@H]1[C@@H]2CC[C@]2(C)/C(=N/NC(N)=S)CC[C@@H]12 | 49.9% (inactive) |
| CC1(C)C(N(O)C(=O)Nc2ccc(Cl)cc2)N(c2ccc(Cl)cc2)C(=O)N1CC(=O)N/N=C/C=C/c1ccc([N+](=O)[O-])o1 (stereo not drawn) | 6.4% (active) |
| COc1ccc(C(=O)c2c(N)nc3n2CCCC3)cc1OC | 111% (inactive) |
| Fc1ccc2c(CN3CCO[C@H](COc4cccc(Cl)c4)C3)c[nH]c2c1 | 85.8% (inactive) |
| CC(=O)c1c(C)nc(-c2cc(C)cc(Cl)c2)nc1-c1cccc(Oc2ccccc2)c1 | 107% (inactive) |
| FC(F)(F)c1ccc(/C=N/Nc2nnc3n2N=C(c2ccc(Cl)cc2)CS3)cc1 | 92.7% (inactive) |
| O=C1/C(=C\c2cccn2C(=O)c2ccccc2)c2ccccc2N1c1c(Cl)cccc1Cl | 87.9% (inactive) |
| Cc1ccc(S(=O)(=O)NC(CCC(=O)Nc2ccc(Cl)cc2)C(=O)Nc2ccc(Cl)cc2)cc1 (stereo not drawn) | 67.8% (inactive) |
| CNC(=O)c1cc(Oc2ccc(NC(=O)c3nc(S(C)(=O)=O)n(C)c3-c3ccc(F)cc3)cc2)ccn1 | 104% (inactive) |
| Nc1c(C(=O)c2ccc(Br)cc2)sc2nc3c(cc12)CCCC3 | 88% (inactive) |
| CCCCn1cnc(-c2cc(-c3ccccc3)cc(C(F)(F)F)c2)n1 | 113% (inactive) |
| COCCCNCC(=O)Nc1c(C)cccc1C | 104% (inactive) |
| COc1ccc(/C(=C\c2ccc3c(c2)OCO3)C(=O)Nc2nc3ccccc3s2)cc1 | 93.6% (inactive) |
| COc1ccc2[nH]c(O)c(/C=c3/ccc4c(c3)N=C(c3ccc(C(F)(F)F)cc3)N=4)c2c1 | 113% (inactive) |
